# Calls of active or inactive are those of the source. The calls were made as follows: active = hit-call score of the fitted dose curve at least 0.9, where 1 is the maximum; inactive = score below 0.9.
# Molecular target: Hypoxia-inducible factor 1-alpha (Homo sapiens) (UniProt Q16665)
# Experiment: ATG_HIF1a_CIS: Attagene CIS-FACTORIAL HepG2 Assay for human Hypoxia Inducible Factor 1 (HIF1A) (AID 2282951)
# Conditions: HepG2 Attagene cis-factorial HIF1a reporter transcription; actives raise or lower the signal
# Method: ATG_CIS is a cell-based, multiplexed-readout assay that uses HepG2, a human liver cell line, with measurements taken at 24 hours after chemical dosing in a 24-well plate.ATG_HIF1a_CIS is one of 52 assay component(s) measured or calculated from the ATG_CIS assay. It is designed to make measurements of mRNA induction, a form of inducible reporter, as detected with fluorescence intensity signals by Reverse transcription polymerase chain reaction (RT-PCR) and Capillary electrophoresis technology.Data from the assay component ATG_HIF1a_CIS was analyzed into 1 assay endpoint. This assay endpoint, ATG_HIF1a_CIS, was analyzed with bidirectional fitting relative to DMSO as the negative control and baseline of activity. Using a type of inducible reporter, measures of mRNA for gain or loss-of-signal activity can be used to understand the reporter gene at the transcription factor-level as they relate to the gene HIF1A. Furthermore, this assay endpoint can be referred to as a primary readout, because this assay has produced multiple assay endpoints where this one serves a reporter gene function. To generalize the intended target to other relatable targets, this assay endpoint is annotated to the dna binding intended target family, where the subfamily is basic helix-loop-helix protein.
# Human liver HepG2 cells are transiently transfected with multiple reporter transcription units (MRTUs) in 6-well plates using FuGene 6 reagent (Roche; 3 ml FuGene/1 mg DNA). The MRTU constructs are regulated by a cis-regulating element (promoter). […] A major difference between the CIS and TRANS system is that in CIS activities of endogenous TFs are measured, whereas the TRANS assay evaluates changes in activities of exogenous, chimeric NR-Gal4 proteins. […] At the end of 24 hour incubation, total RNA was isolated using TriZol reagent (Invitrogen). The isolated RNA is then reverse-transcribed using oligo(dT) primer and Mo-MLV reverse transcriptase (Invitrogen) with DNAse I (Ambion) treatment for 30 min. The one-tenth of the produced cDNA was amplified by PCR using Taq DNA polymerase (Invitrogen) and two reporter sequence-specific primers. The PCR products were fluorescently labeled by primer extension with 6-arboxyfluorescein (6-FAM) 5'-labeled reporter sequence-specific primer (2 min at 95 C, 20 s at 68 C and 10 min at 72 C) and these products were digested with 5U of HpaI (New England Biolabs) for 2h at 37 C. The fragments were purified using Qiaquick PCR columns (Qiagen), analyzed on an ABI 3130xL genetic analyzer (Applied Biosystems) with peak positions identified by using a set of X-rhodamine (ROX)-labeled MapMarker1000 molecular weight standards (BioVentures). The raw capillary electrophoresis data was processed using Attagraph software (Attagene).
# Hypoxia-inducible factor 1-alpha (Homo sapiens), sequence (Q16665 whole entry, looked up): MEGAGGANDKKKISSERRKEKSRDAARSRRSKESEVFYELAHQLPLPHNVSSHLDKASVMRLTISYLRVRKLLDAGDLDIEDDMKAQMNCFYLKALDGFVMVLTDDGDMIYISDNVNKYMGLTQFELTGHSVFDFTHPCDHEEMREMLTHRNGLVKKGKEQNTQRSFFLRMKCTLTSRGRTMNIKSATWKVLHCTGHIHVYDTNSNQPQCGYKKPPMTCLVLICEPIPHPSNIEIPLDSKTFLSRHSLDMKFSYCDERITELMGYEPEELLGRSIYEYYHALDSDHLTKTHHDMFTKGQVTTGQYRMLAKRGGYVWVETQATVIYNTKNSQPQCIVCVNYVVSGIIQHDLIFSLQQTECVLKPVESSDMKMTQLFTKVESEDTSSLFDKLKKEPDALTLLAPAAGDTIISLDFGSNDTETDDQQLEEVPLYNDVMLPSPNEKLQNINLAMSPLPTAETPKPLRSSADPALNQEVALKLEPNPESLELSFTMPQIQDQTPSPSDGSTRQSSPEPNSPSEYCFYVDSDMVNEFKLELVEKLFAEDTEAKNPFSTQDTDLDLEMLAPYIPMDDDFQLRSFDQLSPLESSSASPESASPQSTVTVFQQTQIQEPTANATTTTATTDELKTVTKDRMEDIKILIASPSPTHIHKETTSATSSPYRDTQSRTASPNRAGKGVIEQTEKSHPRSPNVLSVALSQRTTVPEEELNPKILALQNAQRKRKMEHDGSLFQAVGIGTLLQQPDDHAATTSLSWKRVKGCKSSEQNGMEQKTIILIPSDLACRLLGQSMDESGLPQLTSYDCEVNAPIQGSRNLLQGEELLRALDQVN
Structure (SMILES),outcome,AC50
CCC(C(=O)NC(N)=O)c1ccccc1 (stereo not given),inactive,–
CC(C)C1CCC(O)CC1 (stereo not given),inactive,–
O=Nc1ccc(Nc2ccccc2)cc1,–,33.4 µM (active)
FC1(F)C(F)(F)C(F)(F)C2(F)C(F)(C1(F)F)C(F)(F)C(F)(F)C1(F)C(F)(F)C(F)(F)C(F)(F)C(F)(F)C12F (stereo not given),inactive,–
NCCCN1CCOCC1,inactive,–
O=C(O)C[C@H](O)C[C@H](O)/C=C/c1c(C2CC2)nc2ccccc2c1-c1ccc(F)cc1,inactive,–
COC(=O)OC,inactive,–
CC(CC(C)(C)C)CC(C)(C)CC(C)(C)C (stereo not given),inactive,–
CC(c1cc2ccccc2s1)N(O)C(N)=O (stereo not given),inactive,–
C=CC(C)(C)O,inactive,–
Clc1cccc(Cl)n1,inactive,–
CCCC(C)C=O (stereo not given),inactive,–
O=C(O)c1snc(Cl)c1Cl,inactive,–
[Ca+2],inactive,–
CC(C)=CCCC(C)=CCCC(C)=CCO,inactive,–
COc1nc(C)nc(N)n1,inactive,–
C=COCCOCCOCCOC=C,inactive,–
Cc1c(Cl)c(=O)oc2cc(O)ccc12,inactive,–
CCCCc1ccc(N)cc1,inactive,–
Cc1ccc(C(=O)c2cc(O)c(O)c([N+](=O)[O-])c2)cc1,–,27.4 µM (active)

Structure (SMILES),outcome,AC50
c1ccc2sc(SN(C3CCCCC3)C3CCCCC3)nc2c1,inactive,–
CCCCCCCCCCCCSC,inactive,–
Cc1ccc(C=O)s1,inactive,–
CC(C)=CCC/C(C)=C/COC=O,inactive,–
CC1=CCC2C(C1)C2(C)C (stereo not given),inactive,–
CCCCCCCCCCCCN,inactive,–
CC(C)=CCO,inactive,–
COCCCOc1ccnc(CS(=O)c2nc3ccccc3[nH]2)c1C (stereo not given),inactive,–
COc1cc(C=O)ccc1OC(=O)C(C)C,inactive,–
CCCCCCOC(=O)CC,inactive,–
O=C1c2ccccc2C(=O)N1SC1CCCCC1,inactive,–
O=S(=O)(O)NC1CCCCC1,inactive,–
CC(=O)/C=C/C1=C(C)CCCC1(C)C,inactive,–
COc1cc2ncnc(Nc3cccc(Cl)c3)c2cc1OC,–,11.4 µM (active)
COC(=O)Cc1cccc2ccccc12,inactive,–
O=c1oc(=O)c2cc3c(=O)oc(=O)c3cc12,inactive,–
NCCNCCN,inactive,–
CCc1c(C)cc(N)c(CC)c1N,inactive,–
Nc1nc2ccc([N+](=O)[O-])cc2s1,inactive,–
CN(C)c1ccc(O)c2c1C[C@H]1C[C@H]3[C@H](N(C)C)C(=O)C(C(N)=O)=C(O)[C@@]3(O)C(=O)C1=C2O,inactive,–
